According to PubChem BioAssay (NCATS):
“And” between values parts separate entries of the source, which are not always exact repeats. Equal entries are not always repeated. Inconclusive results are not listed. The source made the active and inactive calls. Unless noted, calls follow the shape of the dose curve; as a rule, active = well fitted curve in the direction sought with a large enough effect; inconclusive = small, poorly fitted or top-dose-only effect, or another doubt; inactive = no such curve, though single readings can be large; an effect the other way counts as inactive or inconclusive.

Columns and labels:
[1] = qHTS for differential inhibitors of proliferation of Plasmodium falciparum line 7G8 (AID 1815);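 also: parasite growth measured after three days of incubation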; also: potency is read from the fitted curve at half-maximal effect
[2] = qHTS for differential inhibitors of proliferation of Plasmodium falciparum line D10 (AID 1877);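 also: parasites grown with compound for 72 h before DNA staining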; also: potency is read from the fitted curve at half-maximal effect
[3] = qHTS for differential inhibitors of proliferation of Plasmodium falciparum line W2 (AID 1883); conditions: Potency: Plasmodium falciparum W2 proliferation inhibition;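 also: parasites grown with compound for 72 h before lysis and staining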; also: potency is read from the fitted curve at half-maximal effect
[4] = Quantitative high throughput screen for delayed death inhibitors of the malarial parasite plastid, 96 hour incubation (AID 488745); also: nearly all actives have a fitted effect of over 70% in size; also: potency is read from the fitted curve at half-maximal effect
Summary of the method: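 Growth of reporter-bearing P. falciparum in red cells is measured after 96 h with compound, covering two erythrocytic cycles. Luminescence from the integrated luciferase serves as the growth signal.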

[5] = Quantitative high throughput screen for delayed death inhibitors of the malarial parasite plastid, 48 hour incubation (AID 488752); also: nearly all actives have a fitted effect of over 65% in size; also: potency is read from the fitted curve at half-maximal effect
Summary of the method: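 One parasite generation (48 h, 37 C, 5% CO2) of luciferase-reporter P. falciparum in erythrocytes is run with test compound; decreased luminescence indicates inhibited growth.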

[6] = AP1 Signaling Pathway (AID 357; active = well fitted curve in either direction with a large enough effect, not every such curve was filed as active; also: % is scaled to controls: 0 for no effect and ±100 for the full control effect)
Summary of the method: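 AP-1-bla ME-180 cells with beta-lactamase reporter under AP-1 response element, stimulated with EC50 EGF; compounds titrated, 5 hours at 37 degrees Celsius. CCF4 read at 460/530 nm ratio; positive and negative modulators judged by AC50.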

[7] = Stat Signaling Pathway (AID 446; active = well fitted curve in either direction with a large enough effect, not every such curve was filed as active;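 also: ME-180 cervical cancer cells given 40 pM IL-6 alongside compound; SIE-controlled beta-lactamase reporter measured as 460/530 nm FRET emission ratio; % is scaled to controls: 0 for no effect and ±100 for the full control effect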)
Summary of the method: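 Screening format detects activators and inhibitors alike: ME-180 SIE-bla cells stimulated at 40 pM IL-6 for 5 hrs with compound, then dual-emission beta-lactamase read at 405 nm excitation.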

[8] = biological target: Glucocorticoid receptor (Homo sapiens) (UniProt P04150); assay: GR-GFP Redistribution (AID 450;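 active = compounds whose dose series gives a full or clear partial fitted curve of increased nuclear translocation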; also: potency is read from the fitted curve at half-maximal effect); conditions: U2OS GR-GFP nuclear translocation, laser cytometry, 2 h
[9] = biological target: Guanine nucleotide-binding protein G(i) subunit alpha-1 (Homo sapiens) (UniProt P63096); assay: qHTS Assay for Inhibitors of RGS12 GoLoco Motif Activity (Green Fluorophore) (AID 879);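 also: 0% = labeled peptide with Gαi1 and full inhibition = labeled peptide alone without protein; negative values mean loss of peptide binding seen as reduced polarization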
Summary of the method: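 Fluorescence polarization assay: 50 nM Gαi1 with 10 nM FITC-labeled RGS12 GoLoco peptide in 10 mM Tris pH 7.5, 150 mM NaCl, 0.1 mM GDP, 0.05% NP40, 10 min at room temperature with compound.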

[10] = biological target: Pyruvate kinase (Leishmania mexicana) (UniProt Q27686); assay: qHTS Validation Assay for Inhibitors of Leishmania Mexicana Pyruvate Kinase (AID 945); also: potency is read from the fitted curve at half-maximal effect
Summary of the method: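 An endpoint luciferase assay: 0.2 nM LmPYK E451W turns over 0.5 mM PEP with 0.1 mM ADP for 1 h at room temperature, pH 7.2, before PKLight addition. Values are normalized to DMSO-only wells.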

[11] = qHTS for differential inhibitors of proliferation of Plasmodium falciparum line HB3 (AID 1886); conditions: Potency: Plasmodium falciparum HB3 proliferation inhibition;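 also: parasites grown with compound for 72 h before SYBR Green readout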; also: potency is read from the fitted curve at half-maximal effect
[12] = qHTS Assay for Modulators of Human Peripheral Myelin Protein 22 (PMP22) Expression/Activity (AID 1967; active = well fitted curve in the direction sought with a large enough effect in the signal ratio; the % refers to the signal ratio;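 also: 0% = untreated cells and 100% end not stated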)
Summary of the method: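 Luminescence ratio of Pmp22 promoter-driven green luciferase to EF-alpha-driven red luciferase, in engineered mouse MSC80 Schwann cells, served as read-out. Compounds were incubated 24h; untreated cells defined 0% Activity; curves were classified by r2, magnitude and activity.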

[13] = biological target: Voltage-gated inwardly rectifying potassium channel KCNH2 (Homo sapiens) (UniProt Q12809); assay: qHTS Assay for Small Molecule Inhibitors of the Human hERG Channel Activity (AID 588834);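 also: lower thallium flux fluorescence means stronger hERG block; nearly all actives have a fitted effect of over 50% in size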; also: potency is read from the fitted curve at half-maximal effect
Summary of the method: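 hERG-BacMam U2OS, 2000 cells/well; 0.7X FluxOR loading 1 hr RT dark; cpd ~10 min 37 °C; stim buffer; FDSS fluorescence 2 min @ 1 s; AC50 Hill fit.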

[14] = qHTS for differential inhibitors of proliferation of Plasmodium falciparum line GB4 (AID 1816); conditions: Potency: Plasmodium falciparum GB4 proliferation inhibition;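 also: parasite growth measured after 72 h incubation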; also: potency is read from the fitted curve at half-maximal effect
[15] = qHTS for differential inhibitors of proliferation of Plasmodium falciparum line 3D7 (AID 1876); also: potency is read from the fitted curve at half-maximal effect;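 as to activity, negative = inhibition: parasite growth measured after three days of culture; 0% = vehicle wells and -100% = reference inhibitor wells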
[16] = qHTS for differential inhibitors of proliferation of Plasmodium falciparum line Dd2 (AID 1882); conditions: Potency: Plasmodium falciparum Dd2 proliferation inhibition; also: nearly all actives have a fitted effect of over 65% in size; also: potency is read from the fitted curve at half-maximal effect
Summary of the method: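 SYBR Green I DNA fluorescence read-out, ex 485/em 535 nm. Signals were normalized to 0.29 uM artemisinin and DMSO wells, then corrected using vehicle-only plates flanking each stack. Parasite growth ran 72 h in erythrocytes before lysis.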

[17] = biological target: RecQ-like DNA helicase BLM (Homo sapiens) (UniProt P54132); assay: qHTS Validation Assay for Inhibitors of Bloom's syndrome helicase (BLM) (AID 2364);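 also: plate controls were DMSO vehicle for no effect and enzyme-free control for full effect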
Summary of the method: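 50 nM BLM preincubated 15 min at room temperature with compound in pH 8.0 Tris buffer containing 2.5 ug/ml poly(dI-dC); started with 200 nM TAMRA/BHQ-2 forked duplex and 2 mM ATP (final). Unwinding read as TAMRA fluorescence increase, two reads 2 h apart.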

[18] = biological target: Ubiquitin carboxyl-terminal hydrolase 1 (Homo sapiens) (UniProt O94782); assay: Inhibitors of USP1/UAF1: Pilot qHTS (AID 504865);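 also: rhodamine fluorescence freed from ubiquitin-rhodamine substrate followed over time; top concentration of the series differs between compounds; % is scaled to controls: 0 for no effect and ±100 for the full control effect; nearly all actives have a fitted effect of over 35% in size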
Summary of the method: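 In 50mM HEPES pH 7.8 containing 0.5mM EDTA, 1mM TCEP, 0.1 mg/ml BSA and 0.01% Tween-20, 1nM USP1/UAF1 is exposed to compound for 15 min, then Ub-Rho (150nM final) is added and fluorescence is read over time.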

[19] = biological target: Luciferin 4-monooxygenase (Photinus pyralis) (UniProt P08659); assay: Biochemical firefly luciferase enzyme assay for NPC (AID 624030);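 also: purified P. pyralis luciferase at 10 nM with luciferin and ATP substrate; 0% = DMSO and -100% = full luciferase inhibition by PTC124 control; nearly all actives have a fitted effect of over 70% in size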
Summary of the method: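 Purified P. pyralis luciferase at 10 nM in 50 mM Tris Acetate (final), luminescence read within 5 minutes of enzyme addition to compounds. Activity normalised to PTC124 versus DMSO; concentration-response curves classed by r2, magnitude and activity.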

[20] = qHTS profiling for inhibitors of Plasmodium falciparum proliferation (AID 504749);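 also: 0% = DMSO vehicle and full inhibition = artemisinin control; nearly all actives have a fitted effect of over 60% in size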; conditions: P. falciparum in erythrocytes, SYBR Green DNA, 72 h, at 28.7 µM (top of the series)
Summary of the method: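 Readout was DNA-dye fluorescence from lysed cultures, ex 485/em 535 nm. Parasitized red cells had grown 72 h with compound; data scaled between 0.29 uM artemisinin and DMSO wells and corrected using vehicle-only plates.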

Luciferin 4-monooxygenase (Photinus pyralis), sequence (P08659 whole entry, looked up): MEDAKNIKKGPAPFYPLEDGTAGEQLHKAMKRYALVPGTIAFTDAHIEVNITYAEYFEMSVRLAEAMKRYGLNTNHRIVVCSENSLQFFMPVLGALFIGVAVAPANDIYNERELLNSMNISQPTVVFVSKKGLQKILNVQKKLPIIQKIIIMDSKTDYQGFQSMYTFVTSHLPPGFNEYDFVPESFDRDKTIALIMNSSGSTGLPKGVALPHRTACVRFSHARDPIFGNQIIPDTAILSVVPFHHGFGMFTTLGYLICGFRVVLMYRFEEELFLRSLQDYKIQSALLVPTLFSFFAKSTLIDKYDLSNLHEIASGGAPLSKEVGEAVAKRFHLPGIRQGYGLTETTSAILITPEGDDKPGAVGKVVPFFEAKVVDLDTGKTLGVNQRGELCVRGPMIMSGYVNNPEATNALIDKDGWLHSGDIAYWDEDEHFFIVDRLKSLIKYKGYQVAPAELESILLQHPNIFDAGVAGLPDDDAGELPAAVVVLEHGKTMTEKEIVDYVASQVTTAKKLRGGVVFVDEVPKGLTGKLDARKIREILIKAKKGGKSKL
Pyruvate kinase (Leishmania mexicana), sequence (Q27686 2-499 E452W): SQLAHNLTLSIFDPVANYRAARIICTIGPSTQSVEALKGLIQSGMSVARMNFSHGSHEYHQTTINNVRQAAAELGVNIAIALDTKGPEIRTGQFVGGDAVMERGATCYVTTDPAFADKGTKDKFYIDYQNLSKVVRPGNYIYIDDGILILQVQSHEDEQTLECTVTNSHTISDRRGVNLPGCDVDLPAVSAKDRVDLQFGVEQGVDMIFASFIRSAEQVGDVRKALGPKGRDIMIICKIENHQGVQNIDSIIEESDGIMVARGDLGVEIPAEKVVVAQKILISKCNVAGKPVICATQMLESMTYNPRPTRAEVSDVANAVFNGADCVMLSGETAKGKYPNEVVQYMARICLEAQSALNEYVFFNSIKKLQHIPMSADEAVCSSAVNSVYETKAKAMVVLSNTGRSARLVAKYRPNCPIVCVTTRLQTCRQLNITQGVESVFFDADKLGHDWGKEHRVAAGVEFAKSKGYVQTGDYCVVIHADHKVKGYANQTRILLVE
Voltage-gated inwardly rectifying potassium channel KCNH2 (Homo sapiens), sequence (Q12809 whole entry, looked up): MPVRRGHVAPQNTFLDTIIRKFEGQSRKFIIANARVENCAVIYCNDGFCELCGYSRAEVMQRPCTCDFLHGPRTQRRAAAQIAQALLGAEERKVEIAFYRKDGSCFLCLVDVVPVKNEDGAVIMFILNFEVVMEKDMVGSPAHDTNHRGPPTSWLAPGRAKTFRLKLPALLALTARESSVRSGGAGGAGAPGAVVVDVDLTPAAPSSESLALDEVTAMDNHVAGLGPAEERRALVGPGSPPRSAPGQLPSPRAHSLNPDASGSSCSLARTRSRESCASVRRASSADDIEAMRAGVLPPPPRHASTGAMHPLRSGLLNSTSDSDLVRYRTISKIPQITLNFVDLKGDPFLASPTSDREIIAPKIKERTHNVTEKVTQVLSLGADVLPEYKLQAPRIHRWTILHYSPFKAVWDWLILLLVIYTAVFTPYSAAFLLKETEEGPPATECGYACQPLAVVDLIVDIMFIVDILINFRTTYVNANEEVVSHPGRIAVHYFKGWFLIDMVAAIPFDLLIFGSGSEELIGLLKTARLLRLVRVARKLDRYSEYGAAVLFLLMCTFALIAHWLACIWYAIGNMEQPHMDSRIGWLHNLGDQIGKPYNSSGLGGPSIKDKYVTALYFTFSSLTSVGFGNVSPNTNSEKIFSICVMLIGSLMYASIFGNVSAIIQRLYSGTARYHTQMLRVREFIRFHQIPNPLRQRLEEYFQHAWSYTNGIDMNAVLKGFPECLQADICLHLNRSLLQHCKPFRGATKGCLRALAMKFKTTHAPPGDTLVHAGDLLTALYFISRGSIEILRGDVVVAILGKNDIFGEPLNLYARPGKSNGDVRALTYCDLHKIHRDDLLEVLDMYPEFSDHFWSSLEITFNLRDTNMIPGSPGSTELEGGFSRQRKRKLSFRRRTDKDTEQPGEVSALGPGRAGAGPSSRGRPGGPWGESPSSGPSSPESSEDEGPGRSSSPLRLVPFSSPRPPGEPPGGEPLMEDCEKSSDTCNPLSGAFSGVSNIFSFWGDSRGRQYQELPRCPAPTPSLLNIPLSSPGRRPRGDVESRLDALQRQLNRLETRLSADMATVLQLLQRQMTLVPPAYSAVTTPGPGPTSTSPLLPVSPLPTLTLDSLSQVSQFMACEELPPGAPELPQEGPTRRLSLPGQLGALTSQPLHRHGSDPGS
Glucocorticoid receptor (Homo sapiens), sequence (P04150 whole entry, looked up): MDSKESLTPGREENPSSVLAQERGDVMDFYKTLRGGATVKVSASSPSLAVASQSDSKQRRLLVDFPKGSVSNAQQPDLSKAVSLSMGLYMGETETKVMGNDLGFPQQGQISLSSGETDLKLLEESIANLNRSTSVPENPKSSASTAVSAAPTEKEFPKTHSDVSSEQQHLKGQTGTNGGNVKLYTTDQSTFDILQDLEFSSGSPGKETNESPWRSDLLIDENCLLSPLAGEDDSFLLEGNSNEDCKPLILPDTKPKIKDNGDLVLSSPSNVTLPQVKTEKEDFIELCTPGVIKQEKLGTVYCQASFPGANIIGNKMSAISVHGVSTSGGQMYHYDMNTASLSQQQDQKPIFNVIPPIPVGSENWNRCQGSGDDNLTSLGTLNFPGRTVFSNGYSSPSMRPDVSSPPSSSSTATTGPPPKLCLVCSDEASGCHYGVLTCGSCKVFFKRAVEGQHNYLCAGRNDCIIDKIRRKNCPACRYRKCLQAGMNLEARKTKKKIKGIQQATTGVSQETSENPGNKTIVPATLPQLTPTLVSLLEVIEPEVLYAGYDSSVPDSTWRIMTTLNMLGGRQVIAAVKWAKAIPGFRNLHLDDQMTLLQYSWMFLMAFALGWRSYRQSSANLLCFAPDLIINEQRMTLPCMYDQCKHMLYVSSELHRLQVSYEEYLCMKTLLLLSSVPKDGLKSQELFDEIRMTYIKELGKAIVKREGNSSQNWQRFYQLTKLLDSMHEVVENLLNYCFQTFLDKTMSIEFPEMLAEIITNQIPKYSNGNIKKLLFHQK
Guanine nucleotide-binding protein G(i) subunit alpha-1 (Homo sapiens), sequence (P63096 whole entry, looked up): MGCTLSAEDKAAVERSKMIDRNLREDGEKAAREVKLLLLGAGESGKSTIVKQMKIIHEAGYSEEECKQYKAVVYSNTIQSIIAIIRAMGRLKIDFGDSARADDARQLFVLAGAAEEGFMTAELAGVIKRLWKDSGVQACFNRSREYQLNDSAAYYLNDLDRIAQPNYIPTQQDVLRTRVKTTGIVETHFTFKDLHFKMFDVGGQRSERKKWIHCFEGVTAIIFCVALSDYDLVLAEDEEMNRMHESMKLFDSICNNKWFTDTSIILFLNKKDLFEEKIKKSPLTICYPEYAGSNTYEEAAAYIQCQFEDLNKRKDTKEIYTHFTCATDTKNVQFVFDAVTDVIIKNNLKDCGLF
RecQ-like DNA helicase BLM (Homo sapiens), sequence (P54132 whole entry, looked up): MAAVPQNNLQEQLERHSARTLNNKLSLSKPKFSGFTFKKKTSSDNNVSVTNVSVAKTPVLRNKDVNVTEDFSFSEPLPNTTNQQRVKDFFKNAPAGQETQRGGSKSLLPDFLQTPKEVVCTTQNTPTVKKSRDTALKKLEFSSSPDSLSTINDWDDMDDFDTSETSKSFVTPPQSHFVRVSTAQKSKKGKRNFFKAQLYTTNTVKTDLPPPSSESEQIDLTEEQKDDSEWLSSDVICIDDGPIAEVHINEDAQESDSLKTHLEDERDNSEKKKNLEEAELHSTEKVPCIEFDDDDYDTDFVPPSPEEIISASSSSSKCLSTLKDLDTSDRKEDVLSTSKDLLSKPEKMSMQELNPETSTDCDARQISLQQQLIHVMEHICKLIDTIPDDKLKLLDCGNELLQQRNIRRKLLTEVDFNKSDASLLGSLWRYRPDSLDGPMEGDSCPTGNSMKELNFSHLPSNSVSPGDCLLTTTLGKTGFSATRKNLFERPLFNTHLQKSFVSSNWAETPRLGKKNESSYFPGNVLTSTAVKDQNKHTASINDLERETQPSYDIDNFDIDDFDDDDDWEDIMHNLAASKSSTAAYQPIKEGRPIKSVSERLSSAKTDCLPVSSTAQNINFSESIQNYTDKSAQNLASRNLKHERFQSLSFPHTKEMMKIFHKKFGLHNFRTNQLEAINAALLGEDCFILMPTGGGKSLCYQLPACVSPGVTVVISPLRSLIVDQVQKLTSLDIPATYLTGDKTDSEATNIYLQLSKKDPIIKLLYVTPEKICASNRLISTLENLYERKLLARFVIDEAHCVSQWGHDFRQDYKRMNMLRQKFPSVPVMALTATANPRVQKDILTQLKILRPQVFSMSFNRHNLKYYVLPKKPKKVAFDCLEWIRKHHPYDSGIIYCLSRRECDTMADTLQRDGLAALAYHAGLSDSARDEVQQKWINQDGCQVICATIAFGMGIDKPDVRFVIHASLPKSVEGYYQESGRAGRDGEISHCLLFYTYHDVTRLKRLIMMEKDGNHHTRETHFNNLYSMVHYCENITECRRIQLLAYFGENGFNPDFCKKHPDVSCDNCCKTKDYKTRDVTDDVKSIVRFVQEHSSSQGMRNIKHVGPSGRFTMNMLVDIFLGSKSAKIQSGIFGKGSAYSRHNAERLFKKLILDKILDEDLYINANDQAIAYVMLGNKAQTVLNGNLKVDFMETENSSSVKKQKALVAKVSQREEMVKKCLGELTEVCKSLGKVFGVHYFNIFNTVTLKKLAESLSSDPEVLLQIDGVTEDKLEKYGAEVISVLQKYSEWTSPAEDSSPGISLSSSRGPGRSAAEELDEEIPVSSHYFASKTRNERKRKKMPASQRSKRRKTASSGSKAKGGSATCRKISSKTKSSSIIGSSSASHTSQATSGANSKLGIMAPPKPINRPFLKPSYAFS

CC1Cc2cc3c(cc2C(c2ccc(N)cc2)=NN1)OCO3 (stereo unspecified)
inactive: Potency [2] | Potency [4] | Potency [5]
active: Potency [1] 12.6 µM | Potency [3] 2.24 µM

CCCN(CCC)C(=O)Cc1c(-c2ccc(Cl)cc2)nc2c(Cl)cc(Cl)cn12
inactive: outcome [6] | outcome [7] | Potency [8] > 46 µM | outcome [9] | Potency [10] | Potency [11] | outcome [12] | Potency [4] | Potency [5] | Potency [13]

C#CCN(C)C(C)Cc1ccccc1 (stereo unspecified)
inactive: outcome [6] | outcome [7] | Potency [8] > 20.6 µM | Potency [1] | Potency [14] | Potency [15] | Potency [2] | Potency [16] | Potency [3] | Potency [11] | outcome [12] | outcome [17] | Potency [4] | Potency [5] | Potency [13]

NNCc1cccc(O)c1
inactive: outcome [6] | outcome [7] | Potency [8] > 46 µM | outcome [9] | Potency [13]
active: Potency [10] 10 µM | Potency [1] 12.6 µM | Potency [15] 12.6 µM | Potency [2] 14.1 µM | Potency [3] 12.6 µM | Potency [11] 14.1 µM | Potency [5] 7.38 µM

COc1ccc2c(c1O)-c1cccc3c1C(C2)N(C)CC3 (stereo unspecified)
inactive: outcome [17] | Potency [4]
active: Potency [1] 8.91 µM | Potency [14] 8.91 µM | Potency [15] 10 µM | Potency [2] 14.1 µM | Potency [16] 11.2 µM | Potency [3] 7.94 µM | Potency [11] 12.6 µM

CCCN(CCC)[C@@H]1CCc2c(F)ccc(O)c2C1
inactive: outcome [17]
active: Potency [1] 1.12 µM | Potency [14] 0.355 µM | Potency [15] 1.58 µM | Potency [2] 2.24 µM | Potency [16] 1.41 µM | Potency [3] 0.891 µM | Potency [11] 1.41 µM | Potency [4] 2.62 µM | Potency [5] 2.62 µM

CCCC[N+]1(C)C2CC(OC(=O)C(CO)c3ccccc3)CC1C1OC12 (stereo unspecified)
inactive: Potency [1] | Potency [14] | Potency [2] | Potency [16] | Potency [11] | Potency [4] | Potency [5] | Potency [18] | Potency [19] | activity, negative = inhibition ([20]; parasite line A) -8.81% | activity, negative = inhibition ([20]; parasite line B) -5.62%

C[N+]1(C)C2CC(OC(=O)C(CO)c3ccccc3)CC1C1OC12 (stereo unspecified)
inactive: Potency [1] | Potency [14] | Potency [15] | Potency [2] | Potency [16] | Potency [3] | Potency [11] | outcome [12] | outcome [17] | Potency [4] | Potency [5] | Potency [13]

COc1cc(C[C@@H](C)N)c(OC)cc1I
active: Potency [14] 12.6 µM | Potency [16] 7.08 µM | Potency [3] 3.98 µM
inactive: Potency [15] | Potency [2] | Potency [11] | outcome [17] | Potency [4] | Potency [5] | Potency [13]

Oc1ccc2c3c1O[C@H]1[C@@H](O)CC[C@@]4(O)C(C2)N(CC2CCC2)CCC314 (stereo partly specified)
active: Potency [13] 5.01 µM
inactive: Potency [1] | Potency [15] | Potency [2] | Potency [16] | Potency [11] | outcome [12] | outcome [17] | Potency [18] | Potency [19] | activity, negative = inhibition ([20]; parasite line A) 12% | activity, negative = inhibition ([20]; parasite line B) 0.575%

C[C@H]1OC[C@@H](C[N+](C)(C)C)O1
inactive: outcome [6] | outcome [7] | Potency [8] > 46 µM and > 20.6 µM | outcome [9] | Potency [10] | Potency [1] | Potency [14] | Potency [15] | Potency [2] | Potency [16] | Potency [3] | Potency [11] | outcome [12] | outcome [17] | Potency [4] | Potency [5] | Potency [13]

NC(Cn1ccc(=O)[nH]c1=O)C(=O)O (stereo unspecified)
inactive: Potency [1] | Potency [14] | Potency [15] | Potency [2] | Potency [16] | Potency [3] | Potency [11] | outcome [12] | Potency [4] | Potency [5] | Potency [13]

N#CC(=Cc1ccc(O)c(O)c1)C(N)=S
inactive: Potency [2] | Potency [16] | Potency [4] | Potency [5]

CCCN1CCC[C@@H]2Cc3n[nH]cc3C[C@H]21
inactive: Potency [14] | Potency [15] | Potency [2] | Potency [16] | Potency [11] | outcome [12] | Potency [4] | Potency [5]

Nc1ncnc2c1ncn2[C@@H]1O[C@H](COP(=O)(O)CP(=O)(O)OP(=O)(O)O)[C@H](O)[C@H]1O
inactive: Potency [1] | Potency [14] | Potency [15] | Potency [2] | Potency [16] | Potency [3] | Potency [11] | outcome [12] | Potency [4] | Potency [5] | Potency [13]

CNC(C)[C@@H](O)c1ccc(O)cc1 (stereo partly specified)
inactive: Potency [18] | Potency [19] | activity, negative = inhibition ([20]; parasite line A) 1.09% | activity, negative = inhibition ([20]; parasite line B) 3.21%
